In the supplement of paper PMC7057948, “A genome-wide approach for identification and characterisation of metabolite-inducible systems” (Nature Communications, 2020):

Test system: HpdR/P_H16_RS18295 3-hydroxypropanoate biosensor (pEH010)
Experiment: relative induction of RFP reporter vs primary effector; higher = stronger activation
Conditions: inducer concentration 5 mM; 6 h; Cupriavidus necator H16; minimal medium + 0.4% gluconate
Method: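 Orthogonality screen of 21 primary inducers against 21 transcription factor/inducible promoter–mRFP biosensors in C. necator H16 in minimal medium, robotic 96-well format, 5 mM inducer, 30 °C. OD-normalised RFP fluorescence was read 6 h later and expressed as relative induction (%) = 100 × (FL compound − FL uninduced)/(FL primary inducer − FL uninduced); mean of n=4. Cognate pairs (100% by definition) omitted.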

Row | SMILES | relative induction of RFP reporter [%]
1 | O=C(O)c1ccccc1O [salicylate] | 0.195
2 | O=C(O)CS(=O)(=O)O [sulfonatoacetate] | -0.0436
3 | NCCC(=O)O [β-alanine] | 0.231
4 | C=C(CC(=O)O)C(=O)O [itaconate] | -0.14
5 | Nc1ccccc1C(=O)C[C@H](N)C(=O)O [L-kynurenine] | -0.129
6 | O=C(O)C1CCCCC1 [cyclohexane-1-carboxylate] | -0.461
7 | CC(=O)C(C)O (stereo unspecified) [acetoin] | -0.347
8 | N[C@@H](Cc1ccccc1)C(=O)O [L-phenylalanine] | -0.399
9 | OC1OC[C@H](O)[C@H](O)[C@H]1O (mixture of isomers) [L-arabinose] | 0.017
10 | O=C(O)c1ccc(O)c(O)c1 [3,4-dihydroxybenzoate] | -0.0358
11 | O=C(O)c1ccccc1 [benzoate] | -0.293
12 | N[C@@H](Cc1ccc(O)cc1)C(=O)O [L-tyrosine] | -0.292
13 | O=C(O)C(O)C(O)C(=O)O (stereo unspecified) [tartrate] | -0.0938
14 | O=CO [formate] | 0.0754
15 | O=C(O)C(=O)c1ccccc1 [phenylglyoxylate] | -0.296
16 | O=c1[nH]c(=O)c2nc[nH]c2[nH]1 [xanthine] | 0.1
